Reference: PubChem BioAssay (Tox21)
Values joined by “and” are separate entries in the source; they are usually repeats but may differ in a detail not shown here. Equal entries are not always repeated. Active and inactive are the calls of the source. Entries that show only a call come without a potency. Unless noted, calls come from the whole dose curve; as a rule, active = well fitted curve in the direction sought with a large enough effect in the repeat runs; inconclusive = weak or mixed curves; inactive = no such curve, though single readings can be large; an effect the other way counts as inactive or inconclusive.

Tests used:
[1] = qHTS assay to identify small molecule antagonists of the thyroid receptor (TR) signaling pathway (AID 743065); note: nearly all actives have a fitted effect of over 55% in size; note: potency is the fitted concentration of half-maximal effect
Summary of the method: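 GH3.TRE-Luc rat pituitary cells (two TREs driving luciferase) were dosed with compound, then stimulated with 1 nM T3 (final) for 23.5 h at 37 C. ONE-Glo luminescence was the read-out, with CellTiter-Fluor fluorescence as the cytotoxicity counter-screen.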

[2] = tested on: thyroid hormone receptor (rat, GH3 cells); assay: qHTS assay to identify small molecule agonists of the thyroid receptor (TR) signaling pathway (AID 743066; calls by dose curve)
[3] = target: Estrogen receptor (Homo sapiens) (UniProt P03372); assay: qHTS assay to identify small molecule antagonists of the estrogen receptor alpha (ER-alpha) signaling pathway (AID 743069; active = well fitted curve in the direction sought with a large enough effect in the signal ratio in the repeat runs, not every such curve was filed as active; inconclusive = weak or mixed curves, or effect the other way; inactive = no such curve, though single readings can be large or run the other way; the % refers to the signal ratio; note: potency is the fitted concentration of half-maximal effect)
Summary of the method: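 HEK293 ER-alpha-UAS-bla GripTite cells, held overnight in 2% charcoal-stripped FBS, 5,000 cells/well, preincubated 4 h, then compound plus 17beta-estradiol for 18 h at 37C. Beta-lactamase read by LiveBLAzer B/G FRET substrate, 2 h at room temperature.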

[4] = qHTS assay to identify small molecule antagonists of the estrogen receptor alpha (ER-alpha) signaling pathway - cell viability counter screen (AID 743074; calls by dose curve;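 note: HEK293 cells carrying ER-alpha-UAS-bla reporter stimulated with 17beta-estradiol; nearly all actives have a fitted effect of over 45% in size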)
[5] = target: Estrogen receptor (Homo sapiens) (UniProt P03372); assay: qHTS assay to identify small molecule agonists of the estrogen receptor alpha (ER-alpha) signaling pathway using the BG1 cell line (AID 743079); note: nearly all actives have a fitted effect of over 20% in size; note: potency is the fitted concentration of half-maximal effect
[6] = qHTS assay to identify small molecule antagonists of the estrogen receptor alpha (ER-alpha) signaling pathway using the BG1 cell line (AID 743080; calls by dose curve;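 note: BG1 cells stimulated with 17beta-estradiol alongside compound; nearly all actives have a fitted effect of over 25% in size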; note: potency is the fitted concentration of half-maximal effect)
Summary of the method: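 Seeding, 24 h rest, compound transfer from DMSO, 17beta-estradiol addition, 21.5 h incubation, CellTiter-Fluor (30 min, 37 C), then ONE-Glo (30 min, room temperature): this sequence was run on BG1-Luc-4E2 reporter cells.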

[7] = qHTS assay to identify small molecule antagonists of the estrogen receptor alpha (ER-alpha) signaling pathway using the BG1 cell line - cell viability counter screen (AID 743081);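 note: compound given together with 17beta-estradiol as the ER stimulus; series mostly up to about 70 µM; nearly all actives have a fitted effect of over 45% in size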
Aromatase (Homo sapiens) = Aromatase (Homo sapiens) (UniProt P11511); assay: qHTS assay to identify aromatase inhibitors (AID 743083); note: nearly all actives have a fitted effect of over 55% in size; note: potency is the fitted concentration of half-maximal effect
[8] = qHTS assay to identify aromatase inhibitors - cell viability counter screen (AID 743084);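 note: cells stimulated with testosterone during compound exposure; nearly all actives have a fitted effect of over 55% in size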
[9] = target: Aryl hydrocarbon receptor (Homo sapiens) (UniProt P35869); assay: qHTS assay to identify small molecule that activate the aryl hydrocarbon receptor (AhR) signaling pathway (AID 743085); note: nearly all actives have a fitted effect of over 15% in size; note: potency is the fitted concentration of half-maximal effect;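 for activation: HG2L7.5c1 human HepG2 liver cells with stably integrated DRE-driven firefly reporter; series mostly up to about 70 µM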
Summary of the method: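 HepG2 cells (HG2L7.5c1) stably carrying a firefly luciferase reporter driven by 20 dioxin responsive elements were exposed to compound for 24 h at 37C after a 5 h settling period; luminescence rise (ONE-Glo) indicated activation.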

[10] = qHTS assay to identify small molecule that activate the aryl hydrocarbon receptor (AhR) signaling pathway - cell viability counter screen (AID 743086);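 note: HepG2 liver cells carrying the AhR DRE luciferase reporter; series mostly up to about 70 µM; nearly all actives have a fitted effect of over 45% in size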
Summary of the method: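 HepG2-AhR-luc (HG2L7.5c1) cells, 4000/well, treated 24 h at 37 C with compound; viability measured as CellTiter-Fluor fluorescence after 30 min in the same wells as the luciferase read.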

[11] = target: Peroxisome proliferator-activated receptor gamma (Homo sapiens) (UniProt P37231); assay: qHTS assay to identify small molecule agonists of the peroxisome proliferator-activated receptor gamma (PPARg) signaling pathway (AID 743094; active = well fitted activation curve with a large enough effect in the signal ratio in the repeat runs, not every such curve was filed as active; inconclusive = weak or mixed curves, or effect the other way; inactive = no such curve, though single readings can be large or run the other way; the % refers to the signal ratio)
Summary of the method: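 Stably transfected HEK293H cells (GeneBLAzer PPARg UAS-bla) were incubated with test substances for 17 h at 37C after a 5 h pre-incubation; beta-lactamase activity was then detected by FRET substrate fluorescence.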

[12] = qHTS assay to identify small molecule antagonists of the thyroid receptor (TR) signaling pathway - cell viability counter screen (AID 743064); note: nearly all actives have a fitted effect of over 50% in size
Summary of the method: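 GH3.TRE-Luc rat pituitary cells carrying a TRE-luciferase reporter were treated with compound plus 1 nM T3 (final) for 23.5 h at 37 °C. Viability was then read in the same wells by CellTiter-Fluor fluorescence after a further 30 min.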

[13] = target: Estrogen receptor (Homo sapiens) (UniProt P03372); assay: qHTS assay to identify small molecule agonists of the estrogen receptor alpha (ER-alpha) signaling pathway (AID 743075; calls by dose curve)
[14] = qHTS assay to identify small molecule antagonists of the peroxisome proliferator-activated receptor gamma (PPARg) signaling pathway - cell viability counter screen (AID 743194); note: potency is the fitted concentration of half-maximal effect; nearly all actives have a fitted effect of over 55% in size
Summary of the method: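 Cytotoxicity counter screen in PPARg-bla HEK293H cells, same wells as reporter assay. Compounds plus 50 nM rosiglitazone (final) for 17 h at 37 C, then viability read by CellTiter-Glo luminescence.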

[15] = qHTS assay to identify small molecule agonists of the peroxisome proliferator-activated receptor delta (PPARd) signaling pathway - cell viability counter screen (AID 743211)
Summary of the method: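 PPARd-bla HEK293H cells (UAS-beta-lactamase reporter) were treated with compounds for 17 h at 37 C. Viability was then read in the same wells by CellTiter-Glo luminescence after 30 min at room temperature.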

Chain of Aromatase (Homo sapiens) (P11511 whole entry, looked up): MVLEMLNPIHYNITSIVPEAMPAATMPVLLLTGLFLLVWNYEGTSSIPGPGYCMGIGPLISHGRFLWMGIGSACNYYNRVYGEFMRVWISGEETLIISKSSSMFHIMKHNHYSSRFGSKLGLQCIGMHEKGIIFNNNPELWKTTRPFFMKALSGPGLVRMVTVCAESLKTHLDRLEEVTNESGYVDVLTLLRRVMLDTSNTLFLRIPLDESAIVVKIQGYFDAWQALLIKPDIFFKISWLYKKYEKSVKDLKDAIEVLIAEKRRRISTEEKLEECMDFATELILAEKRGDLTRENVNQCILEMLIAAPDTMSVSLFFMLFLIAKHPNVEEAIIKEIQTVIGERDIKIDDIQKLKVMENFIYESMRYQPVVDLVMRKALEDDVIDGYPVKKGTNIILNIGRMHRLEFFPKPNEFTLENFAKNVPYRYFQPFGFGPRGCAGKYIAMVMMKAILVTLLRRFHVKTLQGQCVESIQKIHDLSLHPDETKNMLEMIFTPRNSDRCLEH
Chain of Estrogen receptor (Homo sapiens) (P03372 whole entry, looked up): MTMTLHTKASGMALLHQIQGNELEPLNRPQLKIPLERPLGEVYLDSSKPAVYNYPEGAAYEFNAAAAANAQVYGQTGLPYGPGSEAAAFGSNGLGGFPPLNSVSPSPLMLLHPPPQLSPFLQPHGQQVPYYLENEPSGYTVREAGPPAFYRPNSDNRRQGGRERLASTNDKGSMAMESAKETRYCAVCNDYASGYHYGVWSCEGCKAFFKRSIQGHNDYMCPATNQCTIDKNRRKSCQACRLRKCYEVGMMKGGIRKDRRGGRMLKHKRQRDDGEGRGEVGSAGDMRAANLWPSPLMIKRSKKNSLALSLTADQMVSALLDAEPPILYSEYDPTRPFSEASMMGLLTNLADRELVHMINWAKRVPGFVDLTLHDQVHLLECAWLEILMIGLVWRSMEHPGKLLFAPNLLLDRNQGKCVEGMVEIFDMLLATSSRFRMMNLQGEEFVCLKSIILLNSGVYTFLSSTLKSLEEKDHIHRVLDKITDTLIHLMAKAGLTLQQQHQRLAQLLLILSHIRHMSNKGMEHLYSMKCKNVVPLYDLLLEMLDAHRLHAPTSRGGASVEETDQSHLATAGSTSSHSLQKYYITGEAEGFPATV
Chain of Peroxisome proliferator-activated receptor gamma (Homo sapiens) (P37231 whole entry, looked up): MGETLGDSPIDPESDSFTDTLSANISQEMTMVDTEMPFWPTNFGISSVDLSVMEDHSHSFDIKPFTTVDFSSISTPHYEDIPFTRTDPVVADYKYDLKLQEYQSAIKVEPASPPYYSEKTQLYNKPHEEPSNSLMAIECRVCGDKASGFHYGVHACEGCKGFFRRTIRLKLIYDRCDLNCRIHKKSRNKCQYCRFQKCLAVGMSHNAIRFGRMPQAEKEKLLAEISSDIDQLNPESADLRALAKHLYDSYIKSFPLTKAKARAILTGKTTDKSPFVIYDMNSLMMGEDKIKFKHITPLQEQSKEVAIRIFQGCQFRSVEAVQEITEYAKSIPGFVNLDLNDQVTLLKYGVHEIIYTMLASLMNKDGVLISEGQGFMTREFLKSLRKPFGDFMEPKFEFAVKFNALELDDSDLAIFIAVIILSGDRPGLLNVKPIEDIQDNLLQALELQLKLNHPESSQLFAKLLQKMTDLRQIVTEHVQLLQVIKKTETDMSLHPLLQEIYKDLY
Chain of Aryl hydrocarbon receptor (Homo sapiens) (P35869 whole entry, looked up): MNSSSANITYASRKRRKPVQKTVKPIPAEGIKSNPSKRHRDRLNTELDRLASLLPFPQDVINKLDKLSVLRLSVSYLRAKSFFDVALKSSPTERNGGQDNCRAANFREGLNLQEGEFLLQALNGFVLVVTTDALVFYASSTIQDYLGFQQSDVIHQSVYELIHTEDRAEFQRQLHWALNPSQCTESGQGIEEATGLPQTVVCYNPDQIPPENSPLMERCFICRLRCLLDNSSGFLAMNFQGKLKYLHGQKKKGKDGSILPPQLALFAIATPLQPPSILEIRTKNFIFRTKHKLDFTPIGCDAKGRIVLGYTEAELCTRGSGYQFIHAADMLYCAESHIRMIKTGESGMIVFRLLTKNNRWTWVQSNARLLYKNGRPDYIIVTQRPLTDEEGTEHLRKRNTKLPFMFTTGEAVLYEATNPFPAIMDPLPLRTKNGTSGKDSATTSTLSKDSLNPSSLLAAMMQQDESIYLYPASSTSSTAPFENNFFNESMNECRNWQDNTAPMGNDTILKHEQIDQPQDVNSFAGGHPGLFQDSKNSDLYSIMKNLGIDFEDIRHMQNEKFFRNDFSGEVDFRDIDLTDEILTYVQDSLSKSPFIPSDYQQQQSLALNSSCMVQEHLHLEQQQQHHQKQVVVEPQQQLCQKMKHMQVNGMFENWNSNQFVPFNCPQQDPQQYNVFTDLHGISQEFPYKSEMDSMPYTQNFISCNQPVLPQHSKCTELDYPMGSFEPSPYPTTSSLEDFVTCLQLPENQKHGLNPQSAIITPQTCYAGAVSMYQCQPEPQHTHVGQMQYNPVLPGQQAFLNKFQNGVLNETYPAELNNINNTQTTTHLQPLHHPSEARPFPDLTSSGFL

SMILES | Potency [1] | Potency [2] | Potency [3] | Potency [4] | Potency [5] | Potency [6] | Potency [7] | Potency (Aromatase (Homo sapiens)) | Potency [8] | Potency [9] | Potency [10] | Potency [11] | Potency [12] | Potency [13] | Potency [14] | Potency [15]
O=C(O)c1cc2cc(Cc3cccnc3)ccc2o1 | inactive | inactive | inactive | inactive | 18.8 µM (active) | inactive | inactive | inactive | inactive | inactive | inactive | inactive | – | – | – | –
CCCCC[C@H](O)/C=C/[C@@H]1[C@@H](C/C=C\CCCC(=O)O)[C@@H](O)C[C@H]1O | – | – | – | inactive | 29.8 µM (active) | – | inactive | inactive | inactive | inactive | inactive | inactive | inactive | – | – | –
CCN(CC)C(=O)[C@]1(c2ccccc2)C[C@@H]1CN | inactive | inactive | – | inactive | – | – | inactive | – | – | – | inactive | – | – | – | – | –
CO[C@H](C(=O)[C@@H](O)[C@@H](C)O)C1Cc2cc3cc(O[C@H]4C[C@@H](O[C@H]5C[C@@H](O)[C@H](O)[C@@H](C)O5)[C@@H](O)[C@@H](C)O4)c(C)c(O)c3c(O)c2C(=O)[C@H]1O[C@H]1C[C@@H](O[C@H]2C[C@@H](O[C@H]3C[C@](C)(O)[C@H](O)[C@@H](C)O3)[C@H](O)[C@@H](C)O2)[C@H](O)[C@@H](C)O1 (some centres not stated) | 335 nM (active) and 237 nM (active) | – | 301 nM [inconclusive] (active) and 190 nM [inconclusive] (active) | inactive | – | 266 nM (active) and 335 nM (active) | inactive | 841 nM (active) and 668 nM (active) | inactive | 0.237 µM (active) | – | – | – | inactive | – | –
CC(=O)N(C)C | inactive | – | – | – | – | – | – | – | – | inactive | – | – | – | – | – | –
O=C(Nc1ccccc1)c1cc(Cl)ccc1O | 5.45 µM (active) | inactive | – | – | – | – | – | 27.3 µM (active) | – | 3.06 µM (active) | inactive | – | – | – | 6.92 µM (active) | –
C[C@@H]1O[C@@H]1P(=O)(O)O | inactive | inactive | – | inactive | – | – | inactive | inactive | inactive | – | inactive | inactive | – | – | – | –
CC/C(=C(/CC)c1ccc(OP(=O)(O)O)cc1)c1ccc(OP(=O)(O)O)cc1 | inactive | inactive | – | – | – | – | inactive | inactive | inactive | inactive | inactive | inactive | – | – | – | –
COC(=O)C[C@](O)(CCCC(C)(C)O)C(=O)O[C@@H]1C(OC)=CC23CCCN2CCc2cc4c(cc2[C@H]13)OCO4 (some centres not stated) | 0.0376 µM (active) | – | 674 nM [inconclusive] (active) and 1.2 µM [inconclusive] (active) | inactive | – | 0.168 µM (active) | inactive | 29.8 nM (active) and 23.7 nM (active) | – | – | – | – | – | inactive | – | –
COc1ccc(/C=C/C(=O)Nc2ccccc2C(=O)O)cc1OC | – | inactive | inactive | inactive | inactive | 8.41 µM (active) | inactive | inactive | inactive | 3.35 µM (active) | inactive | inactive | – | inactive | – | –
C[C@@H]1O[C@@H](OC[C@H]2O[C@@H](Oc3c(-c4ccc(OCCO)c(OCCO)c4)oc4cc(OCCO)cc(O)c4c3=O)[C@H](O)[C@@H](O)[C@@H]2O)[C@H](O)[C@H](O)[C@H]1O | inactive | inactive | – | inactive | – | – | inactive | inactive | inactive | inactive | inactive | inactive | – | – | – | –
C=CCc1cc(S(=O)(=O)c2ccc(O)c(CC=C)c2)ccc1O | 24.3 µM (active) | – | 34.7 µM [inconclusive] (active) | inactive | – | 61.1 µM (active) | inactive | 54.5 µM (active) | inactive | – | – | inactive | – | inactive | – | 43.6 µM (active)
